The source of these data is PubChem BioAssay (NCI).

About 83,000 compounds went through this panel and 20% of them were active in at least one assay; those are over-represented in the sample as a whole.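 Plates (96-well) were seeded with cells, treated with compound at one concentration, and incubated for 48 hours before percent growth was determined.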 Values without a mark were called inactive. The source made the active and inactive calls. Rule for the calls: active = growth percent below 10; inactive = the rest.

Test systems include SR leukemia; OVCAR-8 ovarian; OVCAR-5 ovarian; OVCAR-4 ovarian; SK-OV-3 ovarian; IGROV1 ovarian; OVCAR-3 ovarian; HS 578T breast; NCI/ADR-RES ovarian; RPMI-8226 leukemia.
Holding throughout (assay): NCI-60 one-dose screen, 48 h (100 = growth as untreated, 0 = no growth, -100 = all killed)
Holding throughout (conditions): 10 µM unless noted

`Oc1c(Cl)cc(Oc2cc(Cl)c(O)c(CN3CCOCC3)c2)cc1CN1CCOCC1`: the growth in the assay with SR leukemia is 80.2%; in the assay on OVCAR-8 ovarian, 94.8%; with OVCAR-5 ovarian, 98%; in the assay with OVCAR-4 ovarian, 88.2%; in the assay with SK-OV-3 ovarian, 101%; in the assay with IGROV1 ovarian, 92.5%. For the same molecule, the values for the growth in the assay with OVCAR-3 ovarian and in the assay with HS 578T breast were 94.5% and 93.5%, respectively.
For the molecule `COc1ccc(NC(=O)[C@@H]2C[C@H]2c2ccccc2)c(C(N)=O)c1`, the growth was 77.6% in the assay on SR leukemia; 99.1% with OVCAR-8 ovarian; 102% in the assay on OVCAR-5 ovarian; 107% in the assay on OVCAR-4 ovarian; 102% in the assay with SK-OV-3 ovarian; -8.06% (active) with IGROV1 ovarian. Besides, the growth in the assay with OVCAR-3 ovarian is 98.9%; with HS 578T breast, 102%; in the assay with NCI/ADR-RES ovarian, 99%.
As to `COc1cc(/C(Cl)=C/C=C/C(=O)c2c(C)[n+]([O-])c3ccc(Cl)cc3[n+]2[O-])cc(OC)c1OC`, the growth with SR leukemia was 2.04% (active); in the assay with RPMI-8226 leukemia, 19%; with OVCAR-5 ovarian, 81.8%; in the assay with OVCAR-4 ovarian, 34.1%; in the assay with SK-OV-3 ovarian, 69.5%; in the assay on OVCAR-3 ovarian, 33.7%. In addition, the growth was 17.4% in the assay with HS 578T breast and 31.1% in the assay with NCI/ADR-RES ovarian.
As to `O=C(COc1ccc(/C=C2\Cc3ccccc3C2=O)cc1)c1ccc(Cl)cc1`, the growth with SR leukemia was 117%; in the assay on RPMI-8226 leukemia it was 90.3%; in the assay with OVCAR-5 ovarian, 102%; in the assay with OVCAR-4 ovarian, 112%; in the assay on SK-OV-3 ovarian, 112%; with OVCAR-3 ovarian, 128%. In addition, the growth in the assay on HS 578T breast is 105%; in the assay with NCI/ADR-RES ovarian, 92.6%.
Take `CC(=O)Nc1c(Cl)cc2c(c1Cl)Cc1cc([N+](=O)[O-])ccc1-2`: the growth was 70% in the assay on SR leukemia; 77.7% in the assay on OVCAR-8 ovarian; 117% with OVCAR-5 ovarian; 81.2% in the assay on OVCAR-4 ovarian; 84.4% in the assay on SK-OV-3 ovarian; 117% in the assay on IGROV1 ovarian. Further, the growth in the assay on OVCAR-3 ovarian is 72%; in the assay with HS 578T breast, 34.6%; in the assay on NCI/ADR-RES ovarian, 94.8%.
For the molecule `Nc1nc(Nc2ccccc2SSc2ccccc2Nc2nc(N)nc(-c3cccc(Cl)c3)n2)nc(-c2cccc(Cl)c2)n1`, the growth is 39.3% with SR leukemia; 90.7% in the assay on OVCAR-8 ovarian; 97.5% in the assay on OVCAR-5 ovarian; 120% in the assay with OVCAR-4 ovarian; 133% in the assay on SK-OV-3 ovarian; 69.7% in the assay on IGROV1 ovarian. In addition, the figures for the growth in the assay on OVCAR-3 ovarian, in the assay on HS 578T breast and with NCI/ADR-RES ovarian were 96.2%, 105% and 81.3%, respectively.
Turning to `Cc1cccc2nnc(-c3ccccc3)n12`, the growth with SR leukemia was 93%; in the assay with OVCAR-8 ovarian, 109%; with OVCAR-5 ovarian, 107%; in the assay with OVCAR-4 ovarian, 104%; with SK-OV-3 ovarian, 121%; with IGROV1 ovarian, 115%. Besides, the growth with OVCAR-3 ovarian was 129%; in the assay with HS 578T breast, 146%; in the assay on NCI/ADR-RES ovarian it was 107%.
On to `C1CCC(C(CC2CCCCN2)C2CCCCC2)CC1` (stereo not drawn), for which the growth was -39.7% (active) in the assay with SR leukemia; 5.39% (active) with RPMI-8226 leukemia; 28.8% in the assay on OVCAR-4 ovarian; -52.3% (active) in the assay on SK-OV-3 ovarian; 6.73% (active) in the assay on IGROV1 ovarian; -3.79% (active) in the assay with OVCAR-3 ovarian. The growth is 57% in the assay on HS 578T breast and 14.3% in the assay with NCI/ADR-RES ovarian.
Take `O=C1N=C(N2CCOCC2)S/C1=C\c1cn(-c2ccccc2)nc1-c1ccccc1`: the growth in the assay with SR leukemia was 71.5%; in the assay with OVCAR-8 ovarian, 69.9%; with OVCAR-5 ovarian it was 109%; in the assay with OVCAR-4 ovarian, 25.1%; with SK-OV-3 ovarian it was 83.3%; in the assay on IGROV1 ovarian, 79.9%. Besides, the growth with OVCAR-3 ovarian is 58%; in the assay on HS 578T breast it was 57.4%.
`O=C1Nc2ccc(C(=O)O)c(O)c2C1=O`: the growth in the assay with SR leukemia was 105%; with OVCAR-8 ovarian, 107%; with OVCAR-5 ovarian, 95.3%; in the assay on OVCAR-4 ovarian it was 112%; in the assay with SK-OV-3 ovarian, 110%; with IGROV1 ovarian, 111%. Moreover, the growth in the assay on OVCAR-3 ovarian is 113%; in the assay on HS 578T breast it was 108%.
On to `O=c1ncc(-c2ccc(C(F)(F)F)cc2)c(NC2CCCCCC2)[nH]1`, for which the growth in the assay with SR leukemia is 69%; in the assay on RPMI-8226 leukemia, 5% (active); in the assay on OVCAR-5 ovarian, 91.3%; in the assay with OVCAR-4 ovarian, 53.5%; in the assay on SK-OV-3 ovarian it was 83.9%; in the assay with IGROV1 ovarian, 51%. The growth was -2.84% (active) in the assay on OVCAR-3 ovarian, 68.6% with HS 578T breast and 102% in the assay with NCI/ADR-RES ovarian.
In the case of `Nc1ccc2c(c1Br)Cc1ccccc1-2`, the growth in the assay on SR leukemia was 93.6%; with OVCAR-8 ovarian it was 98.6%; in the assay with OVCAR-5 ovarian it was 94.6%; in the assay on OVCAR-4 ovarian it was 98.6%; in the assay with SK-OV-3 ovarian, 95.4%; with IGROV1 ovarian, 108%. The growth is 99.1% in the assay with OVCAR-3 ovarian, 95.4% in the assay with HS 578T breast and 100% in the assay on NCI/ADR-RES ovarian.
Turning to `Nc1ccc2c(c1)Cc1cc(Cl)c(Cl)cc1-2`, the growth was 70.4% in the assay with SR leukemia; 86.4% in the assay with OVCAR-8 ovarian; 82.6% in the assay on OVCAR-5 ovarian; 78.6% in the assay with OVCAR-4 ovarian; 69.1% with SK-OV-3 ovarian; 89.1% in the assay with IGROV1 ovarian. In addition, the values for the growth in the assay on OVCAR-3 ovarian, in the assay with HS 578T breast and with NCI/ADR-RES ovarian were 7.25% (active), 67.9% and 62.9%, respectively.
For `COc1ccc2[nH]c(=O)c(CNc3ccc(Nc4nccc(-c5ccc(Cl)cc5)n4)cc3)cc2c1`, the growth with SR leukemia is 54%; in the assay with RPMI-8226 leukemia, 77.6%; in the assay on OVCAR-5 ovarian, 103%; with OVCAR-4 ovarian, 99.9%; in the assay on SK-OV-3 ovarian, 118%; in the assay on IGROV1 ovarian, 89.1%. In addition, the growth in the assay with OVCAR-3 ovarian was 89.3%; with HS 578T breast it was 101%; in the assay with NCI/ADR-RES ovarian, 92.5%.
For the molecule `O=C(c1ccc(Cl)cc1)c1ccc(Cl)cc1`, the growth in the assay with SR leukemia is 93.3%; in the assay on RPMI-8226 leukemia it was 115%; in the assay on OVCAR-5 ovarian, 88.7%; with OVCAR-4 ovarian, 92.4%; in the assay on SK-OV-3 ovarian, 114%; in the assay on OVCAR-3 ovarian, 105%. Besides, the growth with HS 578T breast was 130%; in the assay on NCI/ADR-RES ovarian, 103%.
